# Bioassay records as filed in PubChem.
# VP16 counter: VP16 counterscreen qHTS for inhibitors of ROR gamma transcriptional activity. Drosophila S2 Gal4-VP16 UAS-luciferase, luminescence, 20 h. Potency, µM (doses to about 53.6 µM), for the others: top-dose activity, negative = inhibition, actives largely listed as inhibitors. 3.5% of 310,000 active. AID 2546, 2010;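 note: Gal4-VP16 expression switched on by copper sulfate through the metallothionein promoter; potency is the fitted concentration of half-maximal effect; % is set by controls: 0 for no effect and ±100 for the full control effect; nearly all actives have a fitted effect of over 50% in size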
# ELG1 repair inh: qHTS screen for small molecules that inhibit ELG1-dependent DNA repair in human embryonic kidney (HEK293T) cells expressing luciferase-tagged ELG1. HEK293T ELG1-luciferase reporter, luminescence, 16 h; DNA damage induced by 5-fluorouridine. Potency, µM (highest dose often 46.1 µM), for inactives: at the top dose activity change, negative = inhibition, hits mostly inhibitors. 2.3% of 330,000 active; note: potency is the fitted concentration of half-maximal effect; % is set by controls: 0 for no effect and ±100 for the full control effect; nearly all actives have a fitted effect of over 55% in size
#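 Luminescence from the luciferase reporter, measured 30 min after ONE-Glo reagent at room temperature, was the read-out. Beforehand, 2,000 cells per well were exposed for 16 hr at 37 °C to 5-fluorouridine together with compound or vehicle.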
# p53 reactivator: qHTS assay for re-activators of p53 using a Luc reporter. H1299 p53-A138V BP100-luciferase reporter, luminescence, 24 h. Potency, µM (titrated, usually from 92.2 µM), for the others: top-dose activity change, positive = activation, hits mostly activators. 0.063% of 320,000 active; note: potency is the fitted concentration of half-maximal effect; % of control where 0% means no effect; nearly all actives have a fitted effect of over 45% in size
#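 H1299 (p53-null), stable ts p53-A138V + BP100-Luc; 1000 cells/well, Opti-MEM/10% FBS; cpd 4 pt, 1:5; 24 h, 37 deg C, 5% CO2; detection reagent 10 min RT; luminescence.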
# RORgamma inh: qHTS for inhibitors of ROR gamma transcriptional activity; Nuclear receptor ROR-gamma (Mus musculus), P51450; Drosophila S2 Gal4-RORgamma UAS-luciferase reporter, 20 h; Potency, µM (series often up to 53.6 µM), without a hit: top-dose activity change, negative = inhibition, usual class: inhibitors; 5.4% of 310,000 active; AID 2551, 2010; note: potency is the fitted concentration of half-maximal effect; % is set by controls: 0 for no effect and ±100 for the full control effect; nearly all actives have a fitted effect of over 60% in size
# Target sequence (P51450 whole entry, looked up, the tested form may be a part): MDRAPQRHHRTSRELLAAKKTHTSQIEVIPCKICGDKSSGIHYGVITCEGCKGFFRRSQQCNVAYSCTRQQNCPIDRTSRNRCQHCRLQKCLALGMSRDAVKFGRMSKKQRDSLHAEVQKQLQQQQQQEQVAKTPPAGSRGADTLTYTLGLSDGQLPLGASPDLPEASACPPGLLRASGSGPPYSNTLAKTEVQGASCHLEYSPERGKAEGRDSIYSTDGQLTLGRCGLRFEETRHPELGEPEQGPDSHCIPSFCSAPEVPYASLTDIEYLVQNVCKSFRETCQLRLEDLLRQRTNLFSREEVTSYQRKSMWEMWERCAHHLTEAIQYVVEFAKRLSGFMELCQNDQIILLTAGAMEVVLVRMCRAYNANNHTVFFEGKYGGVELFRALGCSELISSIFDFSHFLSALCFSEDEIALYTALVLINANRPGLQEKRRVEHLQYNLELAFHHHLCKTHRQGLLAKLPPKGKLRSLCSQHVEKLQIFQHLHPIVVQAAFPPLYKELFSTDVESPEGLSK
#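 Schneider cells (Drosophila), stable Gal4 DBD–ROR gamma + UAS-luc; 1 hr cmpd preincubation; Cu2+ induction 700 uM final; 20 hr ambient; luminescence.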
# Giardia kill: Small Molecules that selectively kill Giardia lamblia: qHTS; Giardia lamblia trophozoite viability; activity change, % at 7.66 µM, hits read low; 0.15% of 340,000 active; in the data active = activity change below about -80%; inconclusive = between about -30% and that limit;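 note: parasites exposed to compound for two days anaerobically before the ATP read; % is set by controls: 0 for no effect and ±100 for the full control effect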
#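 Trophozoites 100 cells/well + cpd; 48 hrs, 37 deg C, anaerobic. ATPLite 1-Step added, 15-30 min RT, luminescence read (ATP-based viability).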
# BRCA1 expr act: qHTS Assay to Identify Small Molecule Activators of BRCA1 Expression; MCF7-BRCA1-FFLuc reporter, luminescence, 48 h; response scale: scaled: vehicle 0%, 10 µM genistein 100%; Potency, µM (series often up to 46.1 µM), for the others: top-dose activation, most hits filed as activators; 1.1% of 380,000 active; AID 624202, 2012; note: potency is the fitted concentration of half-maximal effect; nearly all actives have a fitted effect of over 80% in size
#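 Luminescence from a BRCA1-driven firefly luciferase in MCF7 cells was the read-out, taken 15 min after substrate addition following 48 h compound exposure at 37 °C. Data were normalized to a 10 microM genistein control and DMSO vehicle.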
# * marks the source's active call; other numbers are inactive results; ? = inconclusive; · = no result shown; [ ] = another dose, or the depositor's remark. An excerpt weighted towards active compounds, which were near 7.6% of everything screened. Unless noted, calls come from the whole dose curve; as a rule, active = well fitted curve in the direction sought with a large enough effect; inconclusive = small, poorly fitted or top-dose-only effect, or another doubt; inactive = no such curve, though single readings can be large; an effect the other way counts as inactive or inconclusive.
SMILES,VP16 counter,ELG1 repair inh,p53 reactivator,RORgamma inh,Giardia kill,BRCA1 expr act
CCc1ccc(NC(=S)Nc2cc(OC)c(NC(=O)C(C)C)cc2OC)cc1,18µM*,-1%,0%,8.9µM*,-16,31%
Cc1cccc(NC(=O)c2nc[nH]c2C(=O)N[C@@H](C)c2ccccc2)c1,·,?,-11%,·,42,-51%
COc1ccc(-c2csc(N)n2)cc1,-14%,?,?,-6%,-6,10µM*
O=C(OCc1cc(=O)n2ccsc2n1)c1ccc(O)cc1O,·,?,?,·,-4,11µM*
COc1cc2c(=O)c(S(=O)(=O)c3ccc(F)cc3)cn(Cc3ccccc3C)c2cc1OC,·,·,·,·,·,-17%
O=C(NC(=S)Nc1ccc(S(=O)(=O)N2CCCC2)cc1)C1CC1,-1%,?,12%,10µM*,14,0%
COCCN=c1scc(-c2ccc3c(c2)NC(=O)CO3)n1/N=C(\C)c1ccc(O)cc1,?,18µM*,0%,?,18,-71%
Cn1/c(=N/NC(=O)c2ccccc2Br)sc2ccccc21,?,?,4%,-4%,-11,10µM*
CCN(CC)S(=O)(=O)c1cccc(NC(=O)CNc2cccc(S(=O)(=O)N3CCCC3)c2)c1,0.71µM*,0.33µM*,-5%,-35%,5,-47%
C=C(C)C1CCC2(C(=O)O)CCC3(C)C(CCC4C5(C)C(C=O)C(O)C(C)(C)C5CCC43C)C12 (configuration not stated),?,?,0%,?,-13,-15%
C=CCn1c(SC(F)F)nc2scc(-c3ccco3)c2c1=O,5µM*,25%,?,?,9,-77%
O=C(Cn1nnc(-c2ccccc2F)n1)N1CCCCC1,-9%,?,15%,-10%,18,8.9µM*
CC(C)CN1CN(Cc2ccco2)CNC1=S,?,11%,3%,2.2µM*,8,-1%
O=C(Nc1ncccc1Cl)c1ccc2c(c1)OCCO2,-11%,?,15%,-36%,-9,8.9µM*
Cc1ccc(N=Cc2ccc(N(C)C)cc2)cc1,0%,14%,9%,-9%,5,0%
CCC(=O)Nc1ccc(N2CCCCC2)cc1,5%,?,11%,?,11,102%
CCCNC(=O)C(Cc1ccccc1)NC(=O)Cc1ccccc1 (configuration not stated),·,3%,-2%,·,15,-6%
C=CC[C@H](CC(=O)N[C@H](CO)Cc1ccccc1)C(=O)N[C@H](COC(=O)[C@@H](CC=C)Cc1ccc(F)cc1)Cc1c[nH]c2ccccc12,·,·,·,·,15,-14%
CC(C)n1nc(C(=O)Nc2nnc(SCc3c(Cl)cccc3Cl)s2)c2ccccc2c1=O,?,3%,8%,?,-11,-32%
CC(=O)Nc1ccc(NC(=O)CN(c2ccc([N+](=O)[O-])cc2)S(=O)(=O)c2ccccc2)cc1,5%,4%,-4%,6%,-17,-3%
CCCCC(=O)Nc1nnc(/C=C/c2ccc(OC)cc2)s1,-13%,-5%,-8%,2%,8,?
CCc1ccc(-n2cc(-c3ccc(F)cc3)[n+]3c2SCCC3)cc1,?,4.6µM*,-1%,-33%,0,-71%
NS(=O)(=O)c1ccc(CNC(=O)c2cc(-c3ccccc3)nc3ccccc23)cc1,-11%,-7%,0%,17%,8,4%
CCOC(=O)/C=C/S(=O)(=O)c1ccc(NC(C)=O)cc1,3.5µM*,?,-15%,3.5µM*,-11,-89%
Cc1c(C(=O)NCc2ccccn2)oc2ccc(S(=O)(=O)N3CCC4(CC3)OCCO4)cc12,-10%,?,0%,?,-11,0%
SMILES,VP16 counter,ELG1 repair inh,p53 reactivator,RORgamma inh,Giardia kill,BRCA1 expr act
CC(CC(=O)N1CCN(c2ccccc2)CC1)S(=O)(=O)c1ccc2c(c1)NC(=O)CO2 (configuration not stated),-19%,10µM*,-3%,?,33,0%
Cc1ccc(-c2cn(-c3ccccc3)c3[n+]2CCCS3)cc1,11µM*,?,-4%,0%,2,-66%
CCN(Cc1ccccc1)S(=O)(=O)c1cc(C(=O)NC(C)C2CC3CCC2C3)ccc1OC (configuration not stated),-10%,6.5µM*,10%,21%,23,-61%
Cc1coc2c1c(C)cc1oc(=O)c(CC(=O)N[C@H](C(=O)O)C(C)C)c(C)c12,7%,0%,-4%,-3%,-4,0%
Cc1ccc(-c2n[nH]c(=S)n2/N=C/c2ccc(C)s2)cc1,7.1µM*,-6%,2%,3.2µM*,-8,-44%
COc1c(Cl)ccc(Cl)c1C(=O)NC(=O)N1CCOCC1,4%,21%,4%,-13%,-12,-8%
Cc1ccc(-c2c(C(=O)N/N=C/c3ccc(C)o3)nnn2-c2nonc2N)cc1,11µM*,1%,-4%,7.9µM*,-16,-25%
Cc1cccc(C)c1OCC(=O)N/N=C/c1cccnc1,14%,-12%,1%,4%,-4,-9%
CCOCCCNC(=O)CCSc1ccc(C)cc1,15%,2%,-6%,-22%,-12,8%
CC1CCc2c(sc(/N=C/N(C)C)c2C#N)C1 (configuration not stated),10%,?,16%,?,-23,13µM*
CC1CCC2C(=O)N(c3ccc(Cc4ccncc4)cc3)C(=O)C2C1 (configuration not stated),6.3µM*,?,-4%,11µM*,-2,3%
CC(C)(C)OC(=O)N1CCC(C(=O)Nc2cccc(C(=O)N3CCCC3)c2)CC1,·,·,·,·,10,5%
Cn1cccc1-c1nc2ccc(NC(=O)c3cccs3)cc2[nH]1,0%,?,-12%,?,11,?
CC(c1ccccc1)n1c(SCC(=O)N2CC(=O)Nc3ccccc32)nc2ccccc2c1=O (configuration not stated),-8%,?,-17%,34%,9,-80%
COc1ccc(S(=O)(=O)N2CCN(C(=O)c3ccc(=O)[nH]n3)CC2)cc1OC,·,-7%,6%,·,10,-10%
COc1ccccc1C(=O)COC(=O)Cn1[nH]c(=O)c2ccccc2c1=O,·,15%,2%,·,-12,-5%
CCN(CC)S(=O)(=O)c1ccc(Oc2ccc(S(=O)(=O)N(CC)CC)cc2)cc1,7.1µM*,?,-1%,?,0,-75%
